A word on the AC50: it is the midpoint of the concentration-response curve, whichever way the signal moves.

Test [1] deals with bovine Estrogen Receptor (ER), ESR1 (gene 407238) (UniProt P49884). Description: NVS_NR_bER: NovaScreen (NVS) Nuclear Receptor Binding Assay for bovine Estrogen Receptor (ER) (AID 2283345).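 Note: actives lower the bound radioligand count which means they displace the ER ligand.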 Put shortly:
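Cell-free radioligand binding with bovine uterine membrane extracts, read 18 hours after dosing by scintillation counting. Loss of signal versus DMSO baseline indicates displacement. Primary screen run in duplicate at 25 uM, actives followed in concentration series.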

The target of test [2] is rat Peripheral-type Benzodiazepine Receptor (PBR), Tspo (gene 24230) (UniProt P16257). Description: NVS_MP_rPBR: NovaScreen (NVS) Membrane Protein Assay for rat Peripheral-type Benzodiazepine Receptor (PBR) (AID 2283335). Put shortly:
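Radioligand displacement, rat kidney membrane prep, 1 h exposure, filter-based scintillation read; DMSO baseline, loss-of-signal scored. Primary screen at 25 uM in duplicate, actives followed up in concentration series.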

Test [3] deals with human Peripheral-type Benzodiazepine Receptor (PBR), TSPO (gene 706) (UniProt P30536). Description: NVS_MP_hPBR: NovaScreen (NVS) Membrane Protein Assay for human Peripheral-type Benzodiazepine Receptor (PBR) (AID 2283331).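 Note: hits reduce radioligand binding relative to DMSO baseline.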 Put shortly: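 Human colonic cell membranes were incubated with test chemical for 1 hour; radioligand binding was measured by filter-based scintillation counting. Primary screen ran in duplicate at 25 uM, with actives followed in concentration series; loss of signal versus DMSO baseline.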
Chain of human Peripheral-type Benzodiazepine Receptor (PBR), TSPO (gene 706) (P30536 whole entry, looked up): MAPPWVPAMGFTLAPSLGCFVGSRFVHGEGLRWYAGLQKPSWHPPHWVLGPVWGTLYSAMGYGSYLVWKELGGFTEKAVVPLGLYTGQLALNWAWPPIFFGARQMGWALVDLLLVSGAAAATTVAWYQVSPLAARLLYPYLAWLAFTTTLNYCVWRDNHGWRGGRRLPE

For another test, the system named is NCBI gene 100848466. Description: NVS_NR_bPR: NovaScreen (NVS) Nuclear Receptor Binding Assay for bovine Progextron Receptor (PR) (AID 2283343).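 For AC50: actives lower bound radioligand signal below DMSO meaning displacement of the label.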 In outline:
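Bovine uterine membrane preparation, cell-free; radioligand competitive displacement measured by scintillation counting 18 hours after dosing. Loss of signal versus DMSO baseline indicates binding; primary HTS single concentration 25 uM in duplicate, actives followed in concentration series.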

For test [4], the target named is rat Gamma-Aminobutyric Acid Type A Receptor, Non-Selective (GABAR-NonSelective), Gabra1 (gene 29705) (UniProt P62813). Description: NVS_LGIC_rGABAR_NonSelective: NovaScreen (NVS) Ligand-Gated Ion Channel Assay for rat Gamma-Aminobutyric Acid Type A Receptor, Non-Selective (GABAR-NonSelective) (AID 2283326). In outline:
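Radioligand displacement on rat whole-brain extract, 1 h, filter scintillation readout; signal loss fitted versus DMSO. Primary screen in duplicate at 25 uM; hits (e.g. ≥30% inhibition) retested in concentration-response up to 50 uM.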

In test [5] the target is Voltage-gated inwardly rectifying potassium channel KCNH2 (Homo sapiens) (UniProt Q12809). Description: NVS_IC_hKhERGCh: NovaScreen (NVS) Ion Channel Assay for human Potassium Channel ERG (KhERGCh) (AID 2283333). Put shortly:
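Cell-free radioligand competition binding on hERG protein extracted from CHO cells, read by filter-based scintillation counting 0.75 h after dosing. Primary screen at 25 uM in duplicate, actives followed in concentration series. Signal loss fitted versus DMSO.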

The nature of test [6]: NVS_IC_rCaBTZCHL: NovaScreen (NVS) Ion Channel Assay for Calcium Channel, Type L, Benzothiazepine Site (CaBTZCHL) (AID 2283337). Put shortly:
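Radioligand binding to the benzothiazepine site of L-type Ca channels in rat cortical membranes (cell-free), 1.5 h after dosing; filter-based scintillation counting. Loss of signal relative to DMSO baseline; primary single-concentration screen at 25 uM, actives then run in concentration series.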

Test [7] relates to guinea pig Histamine Receptor (H2), gene 100729734. Kind of test: NVS_GPCR_gH2: NovaScreen (NVS) G Protein-Coupled Receptor Assay for guinea pig Histamine Receptor (H2) (AID 2283342). In outline: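 Radioligand displacement on guinea pig striatal membranes, 1 h after dosing, filter-based scintillation counting; loss of signal versus DMSO. Single-point screen at 25 uM in duplicate, then concentration-response up to 50 uM.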

For test [8], the target named is human Constitutive Androstane Receptor (CAR), NR1I3 (gene 9970) (UniProt Q14994). Description: NVS_NR_hCAR_Antagonist: NovaScreen (NVS) Nuclear Receptor Binding Assay for human Constitutive Androstane Receptor Antagonism (CAR) (AID 2283344). Put shortly: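 Cell-free TR-FRET binding read 1 h after dosing, antagonist mode; loss of signal versus DMSO baseline. Primary screen in duplicate at a single 25 uM; actives retested in concentration series.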
Chain of human Constitutive Androstane Receptor (CAR), NR1I3 (gene 9970) (Q14994 whole entry, looked up): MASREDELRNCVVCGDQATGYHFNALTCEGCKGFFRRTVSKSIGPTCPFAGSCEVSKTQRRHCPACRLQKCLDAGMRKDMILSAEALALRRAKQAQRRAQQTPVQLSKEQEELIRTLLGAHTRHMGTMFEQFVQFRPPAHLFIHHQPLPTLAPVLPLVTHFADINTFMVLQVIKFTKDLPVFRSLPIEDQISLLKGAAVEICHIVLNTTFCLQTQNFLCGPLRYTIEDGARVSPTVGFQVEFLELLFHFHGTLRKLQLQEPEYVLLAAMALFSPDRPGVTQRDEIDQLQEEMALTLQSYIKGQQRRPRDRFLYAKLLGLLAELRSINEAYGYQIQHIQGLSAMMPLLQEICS

Test [9] addresses bovine Gamma-Aminobutyric Acid Type A Receptor Agonist (GABAR Agonist), GABRA1 (gene 780973) (UniProt P08219). Description: NVS_LGIC_bGABAR_Agonist: NovaScreen (NVS) Ligand-Gated Ion Channel Assay for bovine Gamma-Aminobutyric Acid Type A Receptor Agonist (GABAR Agonist) (AID 2283338). In outline:
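Radioligand binding to bovine cerebellar membranes in agonist format, read by filter-based scintillation counting after 1 h. Primary screen in duplicate at 25 uM, with actives followed in concentration series. Gain of signal versus DMSO.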

Values joined by “and” are separate entries in the source; they are usually repeats but may differ in a detail not shown here. Equal values may be shown once. Results filed as inconclusive are left out. Where a structure was tested more than once in an assay, its records may differ in their call. Active and inactive are the calls of the source. Rule for the calls: active = hit-call score of the fitted dose curve at least 0.9, where 1 is the maximum; inconclusive = response in the unintended direction; inactive = score below 0.9.

Chain of bovine Estrogen Receptor (ER), ESR1 (gene 407238) (P49884 whole entry, looked up): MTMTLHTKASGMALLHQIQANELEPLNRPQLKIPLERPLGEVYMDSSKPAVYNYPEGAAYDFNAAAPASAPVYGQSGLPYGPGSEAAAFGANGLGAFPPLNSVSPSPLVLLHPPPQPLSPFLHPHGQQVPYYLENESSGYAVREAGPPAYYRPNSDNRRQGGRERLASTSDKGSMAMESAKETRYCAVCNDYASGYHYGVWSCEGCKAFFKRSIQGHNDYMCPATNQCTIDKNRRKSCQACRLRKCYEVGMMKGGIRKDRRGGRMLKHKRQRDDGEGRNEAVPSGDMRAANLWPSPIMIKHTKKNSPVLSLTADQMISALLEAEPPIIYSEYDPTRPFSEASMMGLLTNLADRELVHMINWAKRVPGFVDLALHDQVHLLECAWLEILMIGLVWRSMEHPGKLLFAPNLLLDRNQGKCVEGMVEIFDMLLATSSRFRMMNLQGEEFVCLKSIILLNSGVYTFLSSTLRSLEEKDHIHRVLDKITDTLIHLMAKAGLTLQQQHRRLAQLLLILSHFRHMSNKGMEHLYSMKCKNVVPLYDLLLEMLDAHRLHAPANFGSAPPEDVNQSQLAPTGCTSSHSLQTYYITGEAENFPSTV
Chain of rat Peripheral-type Benzodiazepine Receptor (PBR), Tspo (gene 24230) (P16257 whole entry, looked up): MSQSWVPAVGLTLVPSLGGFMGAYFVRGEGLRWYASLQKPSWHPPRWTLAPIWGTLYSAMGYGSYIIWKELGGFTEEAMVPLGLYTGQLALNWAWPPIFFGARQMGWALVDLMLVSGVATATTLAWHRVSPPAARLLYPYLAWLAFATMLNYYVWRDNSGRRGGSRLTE
Chain of rat Gamma-Aminobutyric Acid Type A Receptor, Non-Selective (GABAR-NonSelective), Gabra1 (gene 29705) (P62813 whole entry, looked up): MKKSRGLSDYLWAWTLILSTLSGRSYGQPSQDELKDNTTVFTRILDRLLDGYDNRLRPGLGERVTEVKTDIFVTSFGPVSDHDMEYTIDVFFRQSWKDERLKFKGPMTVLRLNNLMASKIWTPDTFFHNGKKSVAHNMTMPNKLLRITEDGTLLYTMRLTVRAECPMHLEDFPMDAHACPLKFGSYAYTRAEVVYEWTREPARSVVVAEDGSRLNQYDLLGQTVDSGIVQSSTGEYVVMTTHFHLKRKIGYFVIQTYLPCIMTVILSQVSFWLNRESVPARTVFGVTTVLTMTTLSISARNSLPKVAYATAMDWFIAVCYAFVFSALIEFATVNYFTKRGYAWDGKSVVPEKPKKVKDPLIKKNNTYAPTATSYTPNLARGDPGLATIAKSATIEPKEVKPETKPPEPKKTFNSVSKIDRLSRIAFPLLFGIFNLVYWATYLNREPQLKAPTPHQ
Chain of Voltage-gated inwardly rectifying potassium channel KCNH2 (Homo sapiens) (Q12809 whole entry, looked up): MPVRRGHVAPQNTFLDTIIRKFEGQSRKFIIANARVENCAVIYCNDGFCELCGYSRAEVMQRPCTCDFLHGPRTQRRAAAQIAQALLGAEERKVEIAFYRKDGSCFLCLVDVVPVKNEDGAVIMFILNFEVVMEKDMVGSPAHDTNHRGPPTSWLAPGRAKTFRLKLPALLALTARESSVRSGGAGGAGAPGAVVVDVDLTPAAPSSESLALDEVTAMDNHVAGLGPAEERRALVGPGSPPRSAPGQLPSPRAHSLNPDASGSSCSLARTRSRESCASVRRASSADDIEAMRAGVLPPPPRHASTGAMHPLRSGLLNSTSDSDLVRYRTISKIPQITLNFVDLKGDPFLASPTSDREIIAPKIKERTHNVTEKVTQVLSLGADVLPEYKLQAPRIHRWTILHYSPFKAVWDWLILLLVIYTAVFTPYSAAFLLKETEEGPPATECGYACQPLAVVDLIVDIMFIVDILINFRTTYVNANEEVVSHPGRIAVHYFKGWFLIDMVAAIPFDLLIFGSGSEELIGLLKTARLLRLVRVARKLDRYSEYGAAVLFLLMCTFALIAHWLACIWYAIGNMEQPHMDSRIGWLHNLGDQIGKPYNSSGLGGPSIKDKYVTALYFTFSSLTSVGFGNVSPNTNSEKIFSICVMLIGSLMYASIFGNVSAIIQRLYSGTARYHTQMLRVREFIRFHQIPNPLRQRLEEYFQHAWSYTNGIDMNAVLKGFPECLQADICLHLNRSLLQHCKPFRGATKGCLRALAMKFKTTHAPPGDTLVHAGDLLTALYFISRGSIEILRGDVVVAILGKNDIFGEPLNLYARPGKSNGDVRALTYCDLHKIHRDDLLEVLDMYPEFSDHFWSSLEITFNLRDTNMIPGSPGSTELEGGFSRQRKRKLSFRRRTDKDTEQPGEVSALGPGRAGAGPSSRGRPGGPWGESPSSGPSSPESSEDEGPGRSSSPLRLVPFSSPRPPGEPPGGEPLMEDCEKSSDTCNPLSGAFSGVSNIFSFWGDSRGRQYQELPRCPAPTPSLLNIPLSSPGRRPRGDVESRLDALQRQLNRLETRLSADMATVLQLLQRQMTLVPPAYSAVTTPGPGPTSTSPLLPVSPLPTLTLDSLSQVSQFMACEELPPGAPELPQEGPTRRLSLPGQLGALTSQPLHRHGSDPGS
Chain of bovine Gamma-Aminobutyric Acid Type A Receptor Agonist (GABAR Agonist), GABRA1 (gene 780973) (P08219 whole entry, looked up): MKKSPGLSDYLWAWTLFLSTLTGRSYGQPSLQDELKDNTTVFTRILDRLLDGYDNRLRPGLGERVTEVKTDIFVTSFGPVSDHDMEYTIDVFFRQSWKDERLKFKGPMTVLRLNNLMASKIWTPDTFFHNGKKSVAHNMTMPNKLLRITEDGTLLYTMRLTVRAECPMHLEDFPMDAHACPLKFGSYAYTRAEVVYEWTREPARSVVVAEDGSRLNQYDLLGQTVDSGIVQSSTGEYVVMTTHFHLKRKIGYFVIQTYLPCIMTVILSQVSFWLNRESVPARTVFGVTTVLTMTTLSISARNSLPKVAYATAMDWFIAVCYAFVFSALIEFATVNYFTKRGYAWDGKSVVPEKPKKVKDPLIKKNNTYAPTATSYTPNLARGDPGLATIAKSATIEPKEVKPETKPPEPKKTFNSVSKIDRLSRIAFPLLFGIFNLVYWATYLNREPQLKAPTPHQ

In the case of `O=S1(=O)CC(Cl)(Cl)C(Cl)(Cl)C1`, in test [1], the call was inactive.

On to `CN(C)CCC=C1c2ccccc2CCc2ccccc21`, for which the outcome in test [1] was inactive.

For `CC1(C)[C@H](C=C(Cl)Cl)[C@H]1C(=O)OCc1cccc(Oc2ccccc2)c1`, the call in test [2] was inactive.

As for `C#C[C@]1(O)CC[C@H]2[C@@H]3CCc4cc(O)ccc4[C@H]3CC[C@@]21C`, the half-maximal activity concentration (AC50) in test [3] was 2.52 µM (active) and 13.7 µM (active) and 11.4 µM (active); in test [2] it was 4.59 µM (active); in the test on NCBI gene 100848466 it was 51 nM (active). Moreover, the molecule was called inactive in test [2].

In the case of `CCCCCCCCCCCCOCCOS(=O)(=O)O`, in [1], the call was inactive.

Regarding `O=C(Nc1cccc(Cl)c1)OCC#CCCl`, in test [1], the call was inactive.

Turning to `O=C(c1ccc(OCCN2CCCCC2)cc1)c1c(-c2ccc(O)cc2)sc2cc(O)ccc12`, the molecule was classed as inactive (in test [4]; in test [6]; with NCBI gene 100848466). The AC50 in test [5] was 5.34 µM (active); in test [2] it was 6.31 µM (active); in [7] it was 4.18 µM (active); in [8] it was 38.5 µM (active).

For `C[C@]12CC[C@@H]3c4ccc(O)cc4CC[C@H]3[C@@H]1CC[C@@H]2O`, the half-maximal activity concentration (AC50) in the test on NCBI gene 100848466 was 8.98 nM (active). Further, the molecule was called inactive in test [8].

In the case of `Cc1ccc(C(C)(C)O)cc1`, the outcome in test [6] was inactive.

On to `CCCCCCCCOC(=O)c1ccc(O)cc1`, for which, in [1], the molecule was called inactive.

With `CC(C)(CO)CO`, the result in test [1] was inactive.

Consider `CCC(C)(C)C1CCC(=O)CC1`, for which, in test [1], the AC50 was 4.52 µM (active).

For the molecule `CC/C(=C(\c1ccccc1)c1ccc(OCCN(C)C)cc1)c1ccccc1`, the half-maximal activity concentration (AC50) in test [6] is 938 nM (active) and 874 nM (active); in test [7], 4.7 µM (active) and 1.19 µM (active). The molecule was called inactive in test [9].

As for `O=C1OC2(c3ccc(O)cc3Oc3cc(O)ccc32)c2ccccc21`, the AC50 in test [3] was 25 µM (active) and 9.1 µM (active); in test [2], 15.1 µM (active); in [1], 15.8 µM (active). In addition, the result in [6] was inactive.

For `CN1CCc2cccc3c2[C@H]1Cc1ccc(O)c(O)c1-3`, the AC50 in test [3] is 1.83 µM (active).

`Nc1ccc(N)c([N+](=O)[O-])c1`: the half-maximal activity concentration (AC50) in test [3] was 3.27 µM (active) and 1.74 µM (active); in [2] it was 1.02 µM (active). Further, the molecule was classed as inactive in test [2] and in [6].

For `CC(C)(C)c1ccc(S)cc1`, in test [1], the AC50 was 0.551 µM (active).

For the molecule `Cc1cc(O)c2c(c1)C(=O)c1cc(O)cc(O)c1C2=O`, the molecule was classed as inactive in [1].

In the case of `C=CC(=O)OCC(CO)(COC(=O)C=C)COC(=O)C=C`, the AC50 in test [3] was 11 µM (active). Moreover, the molecule was classed as inactive in test [1].

Consider `CCCCCC1C(=O)CCC1CC(=O)OC` (stereo not given), for which the AC50 in test [2] was 11.6 µM (active) and 25 µM (active). Moreover, the result in [6] was inactive.

Regarding `COc1ccccc1O`, the outcome in test [1] was inactive.

On to `COc1cc(OC)c2ccc(=O)oc2c1`, for which the values for the AC50 in test [3] and in [2] were 12.1 µM (active) and 0.157 µM (active), respectively.

As to `CC1(C)CC(=O)CC(C)(C)N1`, the molecule was called inactive in [1].

As to `CCOCC(C)O` (stereo not given), the result in test [1] was inactive.

As to `CC/C=C\CCOC(C)OCC` (stereo not given), the call in test [1] was inactive.

As for `CCCCCCOc1ccc(O)cc1`, the figures for the concentration at half-maximal activity (AC50) in [3] and in test [2] were 7.77 µM (active) and 6.49 µM (active), respectively. Also, the molecule was classed as inactive in [1].

Consider `CC(=O)CC(=O)N(C)C`, for which the call in [1] was inactive.

As to `CCC(C)(C)c1cc(O)c(C(C)(C)CC)cc1O`, the outcome in test [1] was inactive.

On to `CCc1cccc(O)c1`, for which, in test [2], the molecule was called inactive.

Take `C=C1CC/C=C(\C)CC[C@@H]2[C@@H]1CC2(C)C`: the outcome in test [6] was inactive.

In the case of `CC/C=C\CCCCCCCCCCOC(C)=O`, the outcome in [1] was inactive.

Consider `CCCCCCCCCOS(=O)(=O)O`, for which the molecule was called inactive in test [1].

Regarding `CC(O)CN` (stereo not given), in test [1], the molecule was called inactive.

As to `C[C@H](CCC(=O)O)[C@H]1CC[C@H]2[C@@H]3CC[C@@H]4C[C@H](O)CC[C@]4(C)[C@H]3CC[C@]12C`, the call in test [1] was inactive.

As to `CC(=O)C1C(=O)C=C(C)OC1=O` (stereo not given), the molecule was classed as inactive in test [1].

As for `CCC(=O)OC(C)(C)C1CC=C(C)CC1` (stereo not given), in test [1], the molecule was called inactive.

Consider `Cc1cccc(O)c1`, for which the call in test [1] was inactive.

For the molecule `CCCCCC(=O)O[C@]1(C(C)=O)CC[C@H]2[C@@H]3CCC4=CC(=O)CC[C@]4(C)[C@H]3CC[C@@]21C`, the molecule was classed as inactive in test [1].

On to `CC(=O)OC(C)(C)C1CC=C(C)CC1` (stereo not given), for which the outcome in test [6] and in [1] was inactive.

Consider `NC(=O)c1c(Cl)cccc1Cl`, for which, in test [3], the AC50 is 3.59 µM (active). For the same molecule, the result in test [2] was inactive.

Source of the values: PubChem BioAssay (EPA / NIEHS).
